APOBEC3G inh: APOBEC3G DNA deaminase inhibitors, primary screen, biochemical, fluorescence, single-stranded DNA substrate, uHTS; DNA dC->dU-editing enzyme APOBEC-3G (Homo sapiens), Q9HC16; inhibition, % at 20 µM; actives 0.28% (n = 330,000); AID 493012, 2011; recombinant A3G, ssDNA deamination FAM/TAMRA fluorescence;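 active = inhibition of at least 40% at 20 µM, with no more than 30% in the related APOBEC3A deaminase screen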;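 also: plate controls were DMSO wells with A3G for no effect and wells lacking A3G enzyme for full effect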
Target sequence (Q9HC16 whole entry, looked up): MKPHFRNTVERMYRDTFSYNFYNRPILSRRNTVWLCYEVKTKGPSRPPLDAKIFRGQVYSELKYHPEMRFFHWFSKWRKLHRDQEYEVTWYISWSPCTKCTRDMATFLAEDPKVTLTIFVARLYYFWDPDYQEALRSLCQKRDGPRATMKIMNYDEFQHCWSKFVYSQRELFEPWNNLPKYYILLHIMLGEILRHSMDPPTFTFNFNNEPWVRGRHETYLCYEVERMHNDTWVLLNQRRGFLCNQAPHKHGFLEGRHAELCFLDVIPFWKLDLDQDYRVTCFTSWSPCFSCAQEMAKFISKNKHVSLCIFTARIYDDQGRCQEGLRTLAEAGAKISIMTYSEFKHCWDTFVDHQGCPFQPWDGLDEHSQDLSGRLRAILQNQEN
APOBEC3A inh: APOBEC3A ssDNA deaminase inhibitors, primary screen, selectivity assay for APOBEC3G inhibitor project, biochemical, FAM/TAMRA oligo cleavage fluorescence; DNA dC->dU-editing enzyme APOBEC-3A (Homo sapiens), P31941; recombinant A3A, FAM/TAMRA ssDNA deamination fluorescence; inhibition, % at 20 µM; actives 0.41% (n = 330,000); AID 493011, 2011;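 active = at least 40% inhibition at 20 µM here, with at most 30% in a related deaminase screen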;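 also: plate controls were A3A with DMSO for no effect and wells lacking A3A enzyme for full effect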
Target sequence (P31941 whole entry, looked up): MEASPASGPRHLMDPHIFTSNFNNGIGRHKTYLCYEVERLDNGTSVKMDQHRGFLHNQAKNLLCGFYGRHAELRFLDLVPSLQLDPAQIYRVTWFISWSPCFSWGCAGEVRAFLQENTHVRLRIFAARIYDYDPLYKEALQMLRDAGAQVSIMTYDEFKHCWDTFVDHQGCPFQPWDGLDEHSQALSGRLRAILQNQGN
AHR act: AHR activators, primary screen, cell-based, luminescence, luciferase reporter, human | Aryl hydrocarbon receptor (Homo sapiens), P35869 | AHR-responsive luciferase reporter cells | activation, % at 5 µM | actives 2.5% (n = 320,000) | AID 2796, 2010; in the data active = activation above about 47%;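 also: 0% = vehicle wells and 100% = reference agonist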
NTR1 agonist: agonists of human NTR1, primary screen, imaging, U2OS cells, beta-arrestin-GFP, high content. NTR1-U2OS beta-arrestin-GFP spot imaging, agonist mode. actives 0.17% (n = 330,000). activation, % at 20 µM. Neurotensin receptor type 1 (Homo sapiens), P30989;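 active = activation at or above 40% of the spot to cytoplasm intensity ratio, with at least 20 cells analyzed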;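 also: 0% = DMSO without peptide and 100% = 100 nM NTR1 peptide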
A3G conf: APOBEC3G deaminase inhibitor retest, confirmation, biochemical, fluorescence, single-stranded DNA substrate, single concentration. shares compounds with APOBEC3G inh. recombinant A3G ssDNA deaminase, UDG/FAM-TAMRA fluorescence. inhibition, % at 20 µM. actives 72% (n = 890). AID 493152, 2011;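 active = inhibition reaching a set limit in any replicate at 20 µM, the limit being 80% of the first screen's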
UDG ctr A3G: E. coli UDG inhibitors, confirmation, counter-screen for APOBEC3G inhibitor project, biochemical, single concentration, fluorescence, FAM/TAMRA oligo; 710 tested, under 10 active; AID 504715, 2011; inhibition, % at 20 µM; UDG counterscreen; shares compounds with APOBEC3G inh;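 active = compounds giving 40% or more inhibition at 20 µM in any one of the three replicates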;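 also: plate controls were DMSO wells with UDG and oligo for no effect and DMSO wells lacking both for full effect; inhibitors lower the FAM signal released by uracil excision and alkaline cleavage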
* = called active by the depositor; nt = not tested or not shown. An excerpt weighted towards active compounds, which were near 3.2% of everything screened.

SMILES	APOBEC3G inh	APOBEC3A inh	AHR act	NTR1 agonist	A3G conf	UDG ctr A3G
COc1ccc(O)c(C(=O)C2c3ccccc3C(=O)N2c2ccc(C)cc2)c1 (configuration not stated)	75*	-1	25	1	88*	-5
O=C(Nc1cc(S(=O)(=O)N2CCOCC2)ccc1N1CCCC1)c1ccc2c(c1)S(=O)(=O)c1ccccc1C2=O	64*	6	3	-2	74*	nt
CCc1ccccc1NC(=O)C1CCN(C(=O)c2cccs2)CC1	0	-2	-3	2	nt	nt
Fc1ccc(-c2nnc(Cc3ccc(Cl)cc3)o2)cc1	-6	1	-3	2	nt	nt
c1ccc(CCc2nn3c(C4COc5ccccc5O4)nnc3s2)cc1 (configuration not stated)	48*	2	4	1	31*	3
CC1=C(SCCC#N)S/C(=C2\SC(C)=C(SCCC#N)S2)S1	69*	3	7	1	47*	-3
CCN(CC)CCNC(=O)CCCCn1c(=S)[nH]c2c([nH]c3ccc(OC)cc32)c1=O	69*	-3	4	-1	84*	8
CN(C)S(=O)(=O)c1cc(NC(=O)COC(=O)CCc2ccccc2)ccc1Cl	-5	-2	-1	2	nt	nt
O=C1/C(=C\c2cccc(O)c2O)SC(=S)N1Cc1ccccc1	62*	2	0	9	59*	-3
O=S(=O)(c1ccccc1)N(F)S(=O)(=O)c1ccccc1	46*	1	0	2	53*	-2
CCCCN1C(=O)N(C)C2NC(=O)NC21 (configuration not stated)	1	3	-2	0	nt	nt
C=CCn1c(=O)c(C(=O)Nc2ccccc2C)c(O)c2ccccc21	-1	0	nt	6	nt	nt
Nc1c(C(=O)N2CCOCC2)sc(=S)n1-c1ccccc1	52*	0	1	2	31*	-4
CC(=C/c1ccccc1)/C=N/n1c(-c2ccncc2)n[nH]c1=S	61*	-2	6	3	94*	2
O=C(O)c1ccc2c3c(ncnc13)-c1ccccc1C2=O	61*	1	-7	1	41*	2
CCc1cc(/C(Cc2ccccn2)=N\Nc2ccccc2)c(O)cc1O	42*	-6	77*	11	16	-2
S=c1[nH]nc(NCCCN2CCOCC2)s1	44*	-4	1	1	47*	-37
Cc1ccc(N=Nc2c(O)n(CN3CCOCC3)c3ccccc23)cc1	-6	-2	41	2	nt	nt
COc1cc2sc3cc(NCc4ccc5c(c4)OCO5)ccc3c(=O)c2cc1OC	-9	-4	7	1	nt	nt
Cc1ccc(-c2nc(N/N=C/c3cccc([N+](=O)[O-])c3)c3ccccc3n2)cc1	-4	1	14	14	nt	nt
C=CCNC(=O)Cc1ccc(S(=O)(=O)N2CCOCC2)s1	-3	0	1	0	nt	nt
COc1ccc(NC(=O)c2sc(NC(=O)C3CC3)nc2C)cc1	2	1	12	1	nt	nt
C=CCn1c(-c2sc3nc(C)cc(C)c3c2N)n[nH]c1=S	49*	-4	100*	-1	77*	-5
CCCN(S(=O)(=O)c1ccccc1F)S(=O)(=O)c1ccccc1Br	3	1	-2	2	nt	nt
Cc1nn(-c2ccc(N3CCOCC3)nn2)c(C)c1CCC(=O)NCc1ccccc1F	-5	1	1	0	nt	nt
SMILES	APOBEC3G inh	APOBEC3A inh	AHR act	NTR1 agonist	A3G conf	UDG ctr A3G
C[C@H](NC(=O)Nc1cccc(Br)c1)C(=O)O	-3	2	0	-1	nt	nt
CSc1cccc(-c2nnc(NC(=O)c3cccc(N4C(=O)CCC4=O)c3)o2)c1	4	-2	0	-1	nt	nt
O=C(CCNC(=O)c1ccc([N+](=O)[O-])cc1)NC1CCCCCC1	-5	-3	-1	-1	nt	nt
CCCCn1c(-c2nn(C)c(C)c2Cl)n[nH]c1=S	40*	-4	1	0	78*	-5
O=C(Nc1cc(S(=O)(=O)N2CCOCC2)ccc1N1CCCCC1)c1ccc(Cl)cc1	59*	3	0	4	68*	-1
COc1cccc2c1C(=O)c1ccc3ccccc3c1C2=O	65*	-10	62*	6	22*	-3
COc1c(Br)cc([N+](=O)[O-])c(OC)c1C(=O)NC(=O)Nc1nc(C)cc(C)n1	-6	0	1	-1	nt	nt
CN(CC(=O)Nc1n[nH]c(=S)s1)S(=O)(=O)c1cccc2cccnc12	75*	-5	8	-1	95*	8
Cc1ccsc1-c1n[nH]c(=S)n1CC(C)C	44*	-3	2	0	90*	-2
CCn1c(C)c(CS(=O)(=O)c2ccccc2)[nH]c1=O	49*	0	0	-1	87*	-3
Cn1cccc1C(=O)NC(=O)COC(=O)c1ccc(S(C)(=O)=O)c([N+](=O)[O-])c1	-7	-2	8	14	nt	nt
CCn1c(O)c(/C=C2\C=Nc3ccccc32)sc1=Nc1ccc(C)cc1	-6	-2	0	2	nt	nt
CCn1c(-c2ccc([N+](=O)[O-])cc2)n[nH]c1=S	46*	-2	-3	-1	73*	4
O=S(=O)(Nc1ccc(O)c(NS(=O)(=O)c2ccccc2)c1)c1ccccc1	50*	2	-3	0	69*	-2
O=C(O)c1ccc(/C=N/n2cc(-c3ccccc3)[nH]c2=S)cc1	58*	-5	6	0	80*	-4
Cc1ccc(-n2c(N)c(C(N)=O)sc2=S)c(C)c1	45*	1	-1	0	14	nt
O=C(NCCCN1CCOCC1)C(=O)NCc1ccc(Cl)cc1	-9	-5	1	2	nt	nt
COC(=O)c1sc(N)c(C(=O)OC)c1COC(=O)C12CC3CC(CC(O)(C3)C1)C2	-5	0	4	-1	nt	nt
Cc1ccc(/C=N/n2c(-c3ccco3)n[nH]c2=S)cc1	40*	-4	5	0	66*	-1
Cc1ccc(NC(=O)c2ccc(Cl)c(N3C(=O)C=CC3=O)c2)cc1	46*	-5	20	19	53*	-7
S=c1[nH]nc(-c2ccco2)n1/N=C/c1cccc(Cl)c1	32	-2	4	0	nt	nt

Screening results as filed in PubChem.
